From PubChem BioAssay
Lmaj promast: Leishmania major promastigote growth inhibition, primary screen; Leishmania major promastigotes, resazurin fluorescence viability; inhibition, % at 10 µM; 200,000 tested, 9% active; in the data active = inhibition above about 50%;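 note: promastigotes grown with compound for 44 hours at 28 °C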
p97 ATPase inh: inhibitors of human p97 ATPase, primary screen, biochemical; Transitional endoplasmic reticulum ATPase (Homo sapiens), P55072; recombinant p97 ATPase, Kinase-Glo ATP luminescence, 3 h; inhibition, % at 8 µM; 220,000 tested, 0.42% active; AID 1481, 2009; in the data active = inhibition above about 15%;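 note: 0% = DMSO vehicle and 100% = wells lacking enzyme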
Target sequence (P55072 whole entry, looked up): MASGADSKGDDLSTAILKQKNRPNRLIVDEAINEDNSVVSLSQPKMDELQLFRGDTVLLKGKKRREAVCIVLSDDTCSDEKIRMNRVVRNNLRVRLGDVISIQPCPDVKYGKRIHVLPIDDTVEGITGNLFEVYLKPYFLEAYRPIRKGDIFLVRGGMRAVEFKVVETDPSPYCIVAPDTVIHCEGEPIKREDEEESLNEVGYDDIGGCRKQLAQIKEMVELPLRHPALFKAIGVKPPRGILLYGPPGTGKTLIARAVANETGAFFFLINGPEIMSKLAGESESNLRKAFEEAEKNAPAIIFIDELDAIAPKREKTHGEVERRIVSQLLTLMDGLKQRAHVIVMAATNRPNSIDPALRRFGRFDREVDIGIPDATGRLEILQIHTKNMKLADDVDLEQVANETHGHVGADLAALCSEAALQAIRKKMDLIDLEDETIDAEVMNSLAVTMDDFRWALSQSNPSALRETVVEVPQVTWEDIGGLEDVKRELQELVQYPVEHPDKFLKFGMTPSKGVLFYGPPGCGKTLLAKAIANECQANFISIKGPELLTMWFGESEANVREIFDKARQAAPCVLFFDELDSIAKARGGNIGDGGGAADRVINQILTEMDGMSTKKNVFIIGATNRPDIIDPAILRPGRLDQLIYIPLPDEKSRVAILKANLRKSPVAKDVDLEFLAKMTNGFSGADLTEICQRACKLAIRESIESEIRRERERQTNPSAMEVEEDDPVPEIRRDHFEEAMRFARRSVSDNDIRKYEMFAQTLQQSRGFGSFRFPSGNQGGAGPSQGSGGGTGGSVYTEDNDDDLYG
ROMK primary: ROMK potassium channel modulators, primary screen, cell-based, thallium flux, MLSMR library. B-score at 10 µM. ATP-sensitive inward rectifier potassium channel 1 (Homo sapiens), P48048. 130,000 tested, 2% active. Tet-inducible ROMK, thallium flux fluorescence; actives lie on both sides;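 active = signal ratio slope over the read window, or its plate-corrected B-score, at least 3 SD from the plate mean, either direction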;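 note: B-score of the F/F0 ratio slope over 7 to 12 s after thallium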
Insulin prom inh: inhibitors of insulin promoter-driven GFP, primary screen, imaging, TRM-6 cells (human fetal islet line), eGFP reporter, cell count | inhibition, % at 2 µM | AID 1273, 2008 | 130,000 tested, 0.9% active | reporter expression induced with tamoxifen;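 active = inhibition above the mean plus 3 SD, with well images judged a real hit on visual review, cut at about 60% in these data, passing the limit was not always enough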
PTEN del growth: growth suppression of PTEN-null HCT116, primary screen, cell-based, CellTiter-Glo; HCT116 PTEN-null viability, 60 h; stronger effect = lower value; viability, % at 10 µM; 140,000 tested, 1.2% active;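 active = viability at or below a set limit, 4 SD under the median of all tested compounds, cut at about 3.7% in these data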;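 note: PTEN knockout HCT116 line with beta catenin targeted HCT116 as companion control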
bCat KO growth: primary screen for growth suppressors in beta-catenin knockout HCT116 cells (colon tumor, human) | viability, % at 10 µM | 140,000 tested, 1.5% active | AID 818, 2007 | HCT116 beta-catenin knockout viability, CellTiter-Glo, 60 h; stronger effect = lower value;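 active = viability at or under a set limit, the compound median less 4 SD, cut at about 6% in these data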;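 note: 0% = Hyamine 1622 control at 20 µM and 100% = untreated cell control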
Numbers without * were called inactive; . = no result given. The list is not random: actives were taken first. Their share in the collection is about 10%.

SMILES	Lmaj promast	p97 ATPase inh	ROMK primary	Insulin prom inh	PTEN del growth	bCat KO growth
COc1ccc(-c2nnn(CC(=O)N(CC(=O)NCCC(C)C)c3ccccc3)n2)cc1OC	73*	2	-0.073	0	86	99
COc1cccc(SCC(=O)N2CCN(c3ccccc3)CC2)c1	.	-7	-0.052	.	.	.
Cc1ccc(Nc2nc3ccccc3[nH]2)nc1	101*	3	-1.4	13	73	64
Cc1cccc(-n2c(SCc3cc(=O)n4c(C)cccc4n3)nc3[nH]ncc3c2=O)c1	96*	6	0.029	13	94	113
CC(=O)NC1C(=O)SC1(C)C (stereo unspecified)	-1	0	.	88*	96	90
Cc1ccc(Cl)cc1NC(=S)N(CCCN1CCOCC1)Cc1ccco1	2	1	-0.35	.	.	.
Clc1ccc(OCc2cn3cccnc3n2)c2ncccc12	-5	-2	0.039	-21	77	79
C=CCNC(=S)NCc1cccnc1	80*	5	.	11	101	99
Cc1ccc(CSc2nnc(-c3ccc4c(c3)OCO4)o2)cc1	-1	-2	0.6	-32	90	82
CCc1nccn1S(=O)(=O)c1ccc(OC)c(C)c1C	2	2	0.42	15	109	99
COc1cc(C(=O)NC(=S)NNC(=O)c2cnccn2)cc(OC)c1OC	100*	-3	.	-40	13	8
COc1ccc(NC(=O)CC2C(=O)N(Cc3ccccc3)C(=S)N2CCN2CCOCC2)cc1 (stereo unspecified)	98*	2	-0.62	-333	.	.
CN(/N=C/c1ccc(O)cc1O)c1nc(-c2ccccc2)cc(-c2ccccc2)n1	64*	4	-0.96	-10	19	16
COc1ccc(CCN2CN(S(=O)(=O)c3ccc(OC)cc3)c3nc4ccccc4nc32)cc1	85*	3	0.051	-7	99	104
Cc1ccc(C(c2c(C)[nH][nH]c2=O)c2c(C)[nH][nH]c2=O)cc1[N+](=O)[O-]	58*	6	1.3	19	96	90
Cc1c(Cl)cccc1-n1c(SCC(=O)NCc2ccccc2Cl)nnc1-c1ccncc1	100*	-2	.	0	78	87
CCN(CC)CCNc1ncnc2c1sc1nc(N3CCOCC3)c3c(c12)CC(C)(C)SC3	100*	-2	.	17	1.5*	1.6*
CCOC(=O)c1ccc(NC(=O)CN(C)S(=O)(=O)c2ccc(Br)s2)cc1	0	1	0.025	-17	85	99
O=C(COC(=O)CCc1c[nH]c2ccccc12)NC(c1ccccc1)c1ccccc1	-6	-2	.	15	97	95
CC1CCN(CCCOc2ccc(Br)cc2Cl)CC1	89*	1	-0.21	.	.	.
CO/N=C(\C(=O)O)c1csc(NN=C(C)C)n1	-4	-4	1.5	-33	.	.
CC1C/C(=N/Nc2nc3ccccc3[nH]2)CC(C)(C)C1 (stereo unspecified)	85*	6	-0.24	31	13	21
CCc1cc2c(Sc3nc4ccccc4s3)ncnc2s1	18	3	.	.	3.7*	4.4*
Cc1ccccc1Cn1c(CN2CCc3ccccc3C2)nc2c1c(=O)n(C)c(=O)n2C	81*	2	.	-14	69	66
CN(C)CC1CCCCC1OC(=O)c1ccc(Br)cc1 (stereo unspecified)	74*	5	0.32	-27	.	.
SMILES	Lmaj promast	p97 ATPase inh	ROMK primary	Insulin prom inh	PTEN del growth	bCat KO growth
Cc1cccc(CS(=O)(=O)c2nnc([C@H](Cc3ccccc3)NC(=O)OC(C)(C)C)o2)c1	1	-7	0.0017	31	1.4*	1.4*
CCC1CSC(Nc2ccc(C(=O)/C=C/c3cccc(C)c3)cc2)=N1 (stereo unspecified)	14	-7	.	.	21	11
Clc1cccc(-c2nc(NCc3cccnc3)c3ccccc3n2)c1	86*	8	.	.	76	80
O=C(Nc1ccc(Cl)cc1C(=O)N1CCOCC1)c1cccc([N+](=O)[O-])c1	22	8	.	-7	103	95
COc1ccc(NC(=O)c2ccc(S(=O)(=O)N3CCOCC3)o2)cc1	.	6	.	.	.	.
O=C(Cn1cnc2cc([N+](=O)[O-])ccc2c1=O)NCCc1ccc(Cl)cc1	64*	2	-0.011	.	.	.
COc1ccc(CCNC(=O)C2CCN(S(=O)(=O)c3c(C)noc3C)CC2)cc1OC	53*	-7	0.62	66*	109	94
O=C(NC(NNc1ccc([N+](=O)[O-])cc1)(C(F)(F)F)C(F)(F)F)c1ccccc1Cl	-6	-2	-0.47	.	84	82
Cc1nn(C(=O)c2cccnc2)c(C)c1Sc1ccccc1	-6	0	-0.84	13	87	89
CN1CCC(N(C)C(=O)c2cc(=O)c3ccccc3o2)CC1	-4	-2	0.016	45	.	.
CSc1cccc(NC(=S)N(Cc2ccc(C)cc2)Cc2ccccn2)c1	97*	2	-1.2	.	.	.
COc1cccc(NC(=O)c2ccccc2-c2ccccc2)c1	13	-2	0.18	.	.	.
O=C(C[n+]1cc(-c2ccccc2)n2c1CCC2)OCc1ccccc1	0	4	.	3	101	89
CCNC(=O)NC(=O)C(C)OC(=O)c1oc2ccccc2c1CSC1CCCCC1 (stereo unspecified)	72*	5	.	22	61	60
Cc1ccc(OCCCCn2ccnc2)c([N+](=O)[O-])c1	96*	1	-0.51	.	.	.
N#Cc1nc(-c2ccc(OCc3ccccc3)cc2)oc1NCCCn1ccnc1	52*	-1	-2.4	-21	44	67
COC(=O)C1=C(C)NC(C)=C(C(=O)OC)C1c1ccccc1[N+](=O)[O-]	4	-3	-2.5*	39	1.9*	1.6*
C#CCOC(=O)CCCC(=O)NCCCCCCCC	-6	-3	-0.5	.	.	.
O=C(CCS(=O)(=O)c1ccccc1)Nc1cccc2c1C(=O)NC2=O	-1	0	-0.62	.	.	.
CC(C)Cc1nc2oc3c(NCCCN4CCOCC4)ncnc3c2c2c1CCC2	58*	3	.	28	43	39
CCOC(=O)c1c(C)nc(SCC(N)=O)c(C#N)c1-c1ccccc1	4	6	0.5	-43	95	83
O=C(Nc1ccnc(-c2ccncc2)n1)c1ccc(Cl)cc1	3	4	1.2	.	.	.
Cc1cc(O)c(/C=N/c2ccccn2)c(=O)o1	-1	5	0.32	.	99	93
COc1ccc(Cn2c(C3CC3)nc3ccc(NC(=O)C4CC4)cc3c2=O)cc1	10	2	.	0	89	85
